Reference: PubChem BioAssay (NCATS)
Results filed as inconclusive are left out. Activity calls are given as the source filed them. Unless noted, the call rests on the fitted dose curve; in most records, active means well fitted curve in the direction sought with a large enough effect; inconclusive means small, poorly fitted or top-dose-only effect, or another doubt; inactive means no such curve, though single readings can be large; an effect the other way counts as inactive or inconclusive.

Tested on: not listed separately
Test: MultiTox-Fluor Cytotoxicity Assay - LYMP1-001 - Dead Cells (AID 946);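 further: 0% = DMSO and 100% = tetraoctylammonium bromide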
Conditions: LYMP1-001 lymphoblastoid cells, dead-cell protease fluorescence; series mostly up to 92.2 µM; cytotoxicity (dead cells): at the top concentration
Summary of the method: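 LYMP1-001 lymphoblastoid cells (2500/well) treated 16 h at 37 C. Dead-cell protease cleavage of bis-AAF-R110 read at Ex/Em 485/520. Normalized to DMSO and 15 uM tetraoctylammonium bromide; AC50 from Hill fits.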

Structure (SMILES)	cytotoxicity (dead cells)
ClC1=C(Cl)C2(Cl)C3C(Cl)C(Cl)CC3C1(Cl)C2(Cl)Cl (stereo not given)	48.1% (inactive)
O=[N+]([O-])C(Br)Br	2.4% (inactive)
[Cd+2].[Cl-].[Cl-]	-16.1% (inactive)

Target: Pyruvate kinase PKM (Homo sapiens) (UniProt P14618)
Sequence (P14618 whole entry, looked up): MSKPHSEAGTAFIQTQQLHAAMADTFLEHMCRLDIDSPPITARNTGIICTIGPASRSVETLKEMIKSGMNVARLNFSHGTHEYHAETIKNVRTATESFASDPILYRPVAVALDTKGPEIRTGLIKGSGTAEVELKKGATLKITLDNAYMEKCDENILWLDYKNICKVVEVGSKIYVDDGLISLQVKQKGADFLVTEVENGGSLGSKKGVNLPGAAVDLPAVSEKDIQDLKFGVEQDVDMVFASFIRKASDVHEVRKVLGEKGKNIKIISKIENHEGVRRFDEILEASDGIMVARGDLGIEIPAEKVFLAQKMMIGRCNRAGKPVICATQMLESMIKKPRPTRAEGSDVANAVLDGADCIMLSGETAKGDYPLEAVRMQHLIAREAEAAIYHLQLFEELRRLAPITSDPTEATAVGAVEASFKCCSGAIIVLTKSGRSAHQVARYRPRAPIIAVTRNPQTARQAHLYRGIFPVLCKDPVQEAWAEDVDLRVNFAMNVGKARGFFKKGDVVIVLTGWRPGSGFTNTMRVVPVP
Test: qHTS Assay for Activators of Human Muscle Pyruvate Kinase (AID 954; active means well fitted curve in the direction sought with a large enough effect, not every such curve was filed as active;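 further: 0% = uninhibited enzyme and -100% = no enzyme or full thiadiazolimine inhibition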)
Conditions: purified human muscle pyruvate kinase, luciferase-coupled luminescence, 1 h; series mostly up to 57.5 µM; activity change, negative = inhibition: at the top concentration
Summary of the method: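 Compound pinned into substrate mix (0.5 mM PEP, 0.1 mM ADP), then 0.1 nM PKM2 added; 1 h, RT. Stop/detection luciferase reagent added, luminescence read. Normalized to no-inhibition and no-enzyme or reference-inhibitor controls.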

Structure (SMILES)	activity change, negative = inhibition
CCCCCCCCCCCCCC(=O)O[C@H]1[C@@H](C)[C@@]2(O)[C@@H](C=C(CO)C[C@]3(O)C(=O)C(C)=C[C@@H]23)C2C(C)(C)[C@]21OC(C)=O (stereo not given in full)	-25.3% (inactive)
COC[C@H]1OC(=O)c2coc3c2[C@@]1(C)C1=C(C3=O)[C@H]2CCC(=O)[C@@]2(C)C[C@H]1OC(C)=O	-28.9% (inactive)
C[C@@H]1O[C@@H](O[C@H]2C[C@@H](O)[C@]3(CO)[C@@H]4[C@@H](O)C[C@]5(C)[C@H](C6=CC(=O)OC6)CC[C@@]5(O)[C@H]4CC[C@@]3(O)C2)[C@H](O)[C@H](O)[C@@H]1O	-14.5% (inactive)

Target: Alpha-galactosidase (Coffea arabica) (UniProt Q42656)
Sequence (Q42656 whole entry, looked up): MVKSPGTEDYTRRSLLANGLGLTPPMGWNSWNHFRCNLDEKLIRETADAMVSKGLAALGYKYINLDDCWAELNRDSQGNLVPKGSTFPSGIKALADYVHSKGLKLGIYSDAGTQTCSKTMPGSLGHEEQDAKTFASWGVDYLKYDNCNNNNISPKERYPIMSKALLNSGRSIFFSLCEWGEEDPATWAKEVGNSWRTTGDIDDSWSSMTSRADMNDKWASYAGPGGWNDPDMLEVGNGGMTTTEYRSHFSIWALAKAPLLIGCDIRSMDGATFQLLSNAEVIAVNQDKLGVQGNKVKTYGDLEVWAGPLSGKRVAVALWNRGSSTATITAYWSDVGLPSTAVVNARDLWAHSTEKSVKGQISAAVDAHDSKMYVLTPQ
Test: Counterscreen for Glucocerebrosidase Inhibitors: qHTS Assay for Coffee Bean alpha-Galactosidase at pH 4.5 (AID 957);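 further: plate controls were enzyme alone for no effect and no enzyme for full effect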
Conditions: purified coffee bean alpha-galactosidase, fluorogenic substrate; series mostly up to 76.9 µM; activity change, negative = inhibition: at the top concentration
Summary of the method: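 Quantitative HTS of compounds (0.7 nM to 77 uM) against coffee bean alpha-galactosidase at pH 4.5, measuring 4-methylumbelliferone fluorescence released from 80 uM substrate.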

Structure (SMILES)	activity change, negative = inhibition
CCCCCCCCCCCCCC(=O)O[C@H]1[C@@H](C)[C@@]2(O)[C@@H](C=C(CO)C[C@]3(O)C(=O)C(C)=C[C@@H]23)C2C(C)(C)[C@]21OC(C)=O (stereo not given in full)	-24.9% (inactive)
COC[C@H]1OC(=O)c2coc3c2[C@@]1(C)C1=C(C3=O)[C@H]2CCC(=O)[C@@]2(C)C[C@H]1OC(C)=O	-3.56% (inactive)
C[C@@H]1O[C@@H](O[C@H]2C[C@@H](O)[C@]3(CO)[C@@H]4[C@@H](O)C[C@]5(C)[C@H](C6=CC(=O)OC6)CC[C@@]5(O)[C@H]4CC[C@@]3(O)C2)[C@H](O)[C@H](O)[C@@H]1O	-0.471% (inactive)
Oc1cc2c(cc1O)[C@H]1c3ccccc3CN[C@@H]1CC2	0.635% (inactive)

Tested on: not listed separately
Test: Cell Viability - LYMP2-015 (AID 971);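 further: cells exposed to compound for 24 h; nearly all actives have a fitted effect of over 55% in size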; further: potency means the concentration at half of the fitted maximal effect;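 on activity change, negative = lower viability: 0% = DMSO only and full effect = 92 µM tetraoctylammonium bromide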
Conditions: LYMP2-015 lymphoblastoid cell viability; series mostly up to 92.2 µM; activity change, negative = lower viability: at the top concentration
Summary of the method: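 AC50 values reflect Hill-model fits of ATP-based luminescence (CellTiter-Glo) from a human lymphoblastoid line, 2500 cells/well, treated 24 hr at 37 C.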

Structure (SMILES)	activity change, negative = lower viability	Potency
ClC1=C(Cl)C2(Cl)C3C(Cl)C(Cl)CC3C1(Cl)C2(Cl)Cl (stereo not given)	-31.4% (inactive)	–
O=[N+]([O-])C(Br)Br	–	10 µM (active)
[Cd+2].[Cl-].[Cl-]	–	50.1 µM (active)

Tested on: not listed separately
Test: Cell Viability - LYMP2-008 (AID 980); further: nearly all actives have a fitted effect of over 60% in size; further: potency means the concentration at half of the fitted maximal effect;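 on activity change, negative = cytotoxicity: cells exposed to compound for 24 h at 37 °C; on the % scale 0 is the no-effect control and ±100 the full control effect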
Conditions: LYMP2-008 lymphoblastoid cell viability, qHTS; series mostly up to 92.2 µM; activity change, negative = cytotoxicity: at the top concentration
Summary of the method: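 Measured: ATP-dependent luminescence, proportional to viable cell number, in human lymphoblastoid cells treated 24 hr with compound in complete culture medium. Values are AC50s from Hill-equation modelling of qHTS titrations.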

Structure (SMILES)	activity change, negative = cytotoxicity	Potency
ClC1=C(Cl)C2(Cl)C3C(Cl)C(Cl)CC3C1(Cl)C2(Cl)Cl (stereo not given)	-5% (inactive)	–
O=[N+]([O-])C(Br)Br	–	12.6 µM (active)
[Cd+2].[Cl-].[Cl-]	–	39.8 µM (active)

Tested on: not listed separately
Test: Cell Viability - LYMP2-016 (AID 984);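 further: cells exposed to compound for 24 hours at 37 °C; nearly all actives have a fitted effect of over 55% in size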; further: potency means the concentration at half of the fitted maximal effect; on activity change, negative = cytotoxicity: on the % scale 0 is the no-effect control and ±100 the full control effect
Conditions: LYMP2-016 lymphoblastoid cell viability, qHTS; series mostly up to 92.2 µM; activity change, negative = cytotoxicity: at the top concentration
Summary of the method: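 Cells were seeded at 2500 per well and rested 5 hr before a 24 hr compound exposure at 37 C. Viability was then gauged as cellular ATP by luciferase luminescence, with AC50 values fitted to the Hill equation.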

Structure (SMILES)	activity change, negative = cytotoxicity	Potency
ClC1=C(Cl)C2(Cl)C3C(Cl)C(Cl)CC3C1(Cl)C2(Cl)Cl (stereo not given)	-28.6% (inactive)	–
O=[N+]([O-])C(Br)Br	–	15.8 µM (active)
[Cd+2].[Cl-].[Cl-]	-23.7% (inactive)	–

Target: Alpha-galactosidase A (Homo sapiens) (UniProt P06280)
Sequence (P06280 whole entry, looked up): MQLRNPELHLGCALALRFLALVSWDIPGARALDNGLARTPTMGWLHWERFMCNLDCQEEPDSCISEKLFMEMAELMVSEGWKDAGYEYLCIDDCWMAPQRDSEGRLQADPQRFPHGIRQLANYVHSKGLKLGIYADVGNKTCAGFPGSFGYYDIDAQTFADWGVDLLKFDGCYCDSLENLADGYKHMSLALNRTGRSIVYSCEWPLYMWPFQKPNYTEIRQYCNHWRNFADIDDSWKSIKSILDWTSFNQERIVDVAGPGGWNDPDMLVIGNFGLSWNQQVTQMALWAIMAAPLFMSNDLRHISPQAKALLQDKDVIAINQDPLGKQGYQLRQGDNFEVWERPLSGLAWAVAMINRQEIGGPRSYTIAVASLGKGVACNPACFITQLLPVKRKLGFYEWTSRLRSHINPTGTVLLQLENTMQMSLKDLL
Test: Counterscreen for Glucocerebrosidase Inhibitors: qHTS Assay for Human alpha-Galactosidase at pH 4.5 (AID 992); further: 0% is about no effect
Conditions: purified enzyme, fluorogenic substrate; series mostly up to 76.9 µM; activity change, negative = inhibition: at the top concentration
Summary of the method: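 Steps: enzyme (2 nM final), then compound across 0.7 nM to 77 uM, then 80 uM fluorogenic galactopyranoside substrate; incubate 20 min at room temperature; quench at pH 10; measure fluorescence at 365/440 nm.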

Structure (SMILES)	activity change, negative = inhibition
CCCCCCCCCCCCCC(=O)O[C@H]1[C@@H](C)[C@@]2(O)[C@@H](C=C(CO)C[C@]3(O)C(=O)C(C)=C[C@@H]23)C2C(C)(C)[C@]21OC(C)=O (stereo not given in full)	-22.8% (inactive)
COC[C@H]1OC(=O)c2coc3c2[C@@]1(C)C1=C(C3=O)[C@H]2CCC(=O)[C@@]2(C)C[C@H]1OC(C)=O	-4.12% (inactive)
C[C@@H]1O[C@@H](O[C@H]2C[C@@H](O)[C@]3(CO)[C@@H]4[C@@H](O)C[C@]5(C)[C@H](C6=CC(=O)OC6)CC[C@@]5(O)[C@H]4CC[C@@]3(O)C2)[C@H](O)[C@H](O)[C@@H]1O	3.52% (inactive)
Oc1cc2c(cc1O)[C@H]1c3ccccc3CN[C@@H]1CC2	-0.184% (inactive)

Target: alpha-glucosidase (Oryza sativa, rice) (UniProt Q653V4)
Test: Counterscreen for Glucocerebrosidase Inhibitors: qHTS Assay for Rice alpha-Glucosidase at pH 5.0 (AID 997);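 further: 0% = full activity with enzyme and -100% = basal without enzyme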
Conditions: rice alpha-glucosidase enzyme activity; series mostly up to 76.9 µM; activity change, negative = inhibition: at the top concentration
Summary of the method: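 Endpoint fluorogenic assay at pH 5.0: compounds (0.7 nM to 77 uM) titrated against 4 nM rice enzyme and 400 uM 4-MU-alpha-glucoside for 20 min at room temperature; NaOH/glycine stop, read ex 365/em 440 nm, Hill-fitted AC50.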

Structure (SMILES)	activity change, negative = inhibition
CCCCCCCCCCCCCC(=O)O[C@H]1[C@@H](C)[C@@]2(O)[C@@H](C=C(CO)C[C@]3(O)C(=O)C(C)=C[C@@H]23)C2C(C)(C)[C@]21OC(C)=O (stereo not given in full)	-20.2% (inactive)
COC[C@H]1OC(=O)c2coc3c2[C@@]1(C)C1=C(C3=O)[C@H]2CCC(=O)[C@@]2(C)C[C@H]1OC(C)=O	-2.71% (inactive)
C[C@@H]1O[C@@H](O[C@H]2C[C@@H](O)[C@]3(CO)[C@@H]4[C@@H](O)C[C@]5(C)[C@H](C6=CC(=O)OC6)CC[C@@]5(O)[C@H]4CC[C@@]3(O)C2)[C@H](O)[C@H](O)[C@@H]1O	-2.09% (inactive)
Oc1cc2c(cc1O)[C@H]1c3ccccc3CN[C@@H]1CC2	-0.292% (inactive)

Target: Alpha-galactosidase (Coffea arabica) (UniProt Q42656)
Test: Counterscreen for Glucocerebrosidase Inhibitors: qHTS Assay for Coffee Bean alpha-Galactosidase at pH 5.9 (AID 998);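 further: plate controls were uninhibited enzyme for no effect and no-enzyme basal signal for full effect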
Conditions: coffee bean alpha-galactosidase enzyme assay; series mostly up to 76.9 µM; activity, negative = inhibition: at the top concentration
Summary of the method: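 Enzyme 2 nM + cpd (0.7 nM–77 uM titration) + 4-MU-alpha-Gal 80 uM, pH 5.9 citrate/Tween-20, RT 20 min, NaOH/glycine stop pH 10, fluor 365/440. Normalized to no-enzyme and full-activity controls; Hill-fit AC50.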

Structure (SMILES)	activity, negative = inhibition
CCCCCCCCCCCCCC(=O)O[C@H]1[C@@H](C)[C@@]2(O)[C@@H](C=C(CO)C[C@]3(O)C(=O)C(C)=C[C@@H]23)C2C(C)(C)[C@]21OC(C)=O (stereo not given in full)	-21.4% (inactive)
COC[C@H]1OC(=O)c2coc3c2[C@@]1(C)C1=C(C3=O)[C@H]2CCC(=O)[C@@]2(C)C[C@H]1OC(C)=O	1.39% (inactive)
C[C@@H]1O[C@@H](O[C@H]2C[C@@H](O)[C@]3(CO)[C@@H]4[C@@H](O)C[C@]5(C)[C@H](C6=CC(=O)OC6)CC[C@@]5(O)[C@H]4CC[C@@]3(O)C2)[C@H](O)[C@H](O)[C@@H]1O	-1.94% (inactive)
Oc1cc2c(cc1O)[C@H]1c3ccccc3CN[C@@H]1CC2	0.567% (inactive)

Target: DNA dC->dU-editing enzyme APOBEC-3G (Homo sapiens) (UniProt Q9HC16)
Sequence (Q9HC16 whole entry, looked up): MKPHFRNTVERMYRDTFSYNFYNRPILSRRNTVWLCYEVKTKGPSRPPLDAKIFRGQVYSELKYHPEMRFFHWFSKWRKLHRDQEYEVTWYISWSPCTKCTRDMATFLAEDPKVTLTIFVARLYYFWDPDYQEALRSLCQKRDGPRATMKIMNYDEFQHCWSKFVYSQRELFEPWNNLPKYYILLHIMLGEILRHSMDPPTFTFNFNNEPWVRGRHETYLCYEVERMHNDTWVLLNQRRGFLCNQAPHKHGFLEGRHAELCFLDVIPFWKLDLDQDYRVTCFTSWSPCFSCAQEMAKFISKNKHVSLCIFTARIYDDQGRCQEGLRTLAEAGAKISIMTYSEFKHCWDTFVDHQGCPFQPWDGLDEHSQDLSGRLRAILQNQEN
Test: qHTS for inhibitors of Vif-A3G interactions: Validation (AID 588379); further: 0% is about no effect
Conditions: Vif-A3G protein interaction assay; series mostly up to 46.1 µM; activity change, negative = inhibition: at the top concentration
Summary of the method: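 Yellow fluorescence (Ex 488, Em 500-530) of Vif-coexpressing HeLa A3G-eYFP cells, scanned by Acumen cytometer, reports blocked A3G degradation. Cells plated at 700/well overnight at 37 deg C before compound addition, then a further overnight compound incubation at 37 deg C.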

Structure (SMILES)	activity change, negative = inhibition
Oc1cc2c(cc1O)[C@H]1c3ccccc3CN[C@H]1CC2	-1.05% (inactive)
COc1cc2c(cc1O)-c1c(O)c(OC)cc3c1[C@H](C2)N(C)CC3	-13.1% (inactive)
COC[C@H]1OC(=O)c2coc3c2[C@@]1(C)C1=C(C3=O)[C@H]2CCC(=O)[C@@]2(C)C[C@H]1OC(C)=O	-1.49% (inactive)

Tested on: not listed separately
Test: qHTS assay for small molecule activators of the p53 signaling pathway (AID 651743; active means well fitted activation curve with a large enough effect in the signal ratio, not every such curve was filed as active; the % refers to the signal ratio; further: % of control where 0% means no effect)
Conditions: HCT-116 p53RE-bla, beta-lactamase FRET ratio, 16 h; activation: active compounds read high
Summary of the method: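 Reporter: beta-lactamase driven by p53 response elements, stably integrated in HCT-116 cells. Cells seeded at 4,000/well, 5 h preincubation, compound (DMSO) 16 h at 37 C; B/G FRET substrate 2 h RT; fluorescence intensity read.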

Structure (SMILES)	activation
ClC1=C(Cl)C2(Cl)C3C(Cl)C(Cl)CC3C1(Cl)C2(Cl)Cl (stereo not given)	0.792% (inactive)
O=[N+]([O-])C(Br)Br	12.3% (inactive)
[Cd+2].[Cl-].[Cl-]	-8.9% (inactive)

Tested on: not listed separately
Test: qHTS assay for small molecule disruptors of the mitochondrial membrane potential - 5 hr assay (AID 651755; calls by dose curve; further: on the % scale 0 is the no-effect control and ±100 the full control effect; nearly all actives have a fitted effect of over 40% in size)
Conditions: JC-1-type ratio dye; series mostly up to 92.2 µM; ratio change, negative = disruption: at the top concentration
Summary of the method: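 Read-out: ratiometric Mito-MPS fluorescence, green monomer (ex 490/em 535) vs red mitochondrial aggregate (ex 540/em 590). HepG2 cells treated 5 hr at 37C before 30 min dye loading.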

Structure (SMILES)	ratio change, negative = disruption
ClC1=C(Cl)C2(Cl)C3C(Cl)C(Cl)CC3C1(Cl)C2(Cl)Cl (stereo not given)	-18.7% (inactive)
O=[N+]([O-])C(Br)Br	-16.2% (inactive)
[Cd+2].[Cl-].[Cl-]	-16.7% (inactive)
